# Compounds with a hit are over-represented: about 4.6% of the library has one in this group of screens.
# VACV Venus inh – qHTS for Stage-Specific Inhibitors of Vaccinia Orthopoxvirus: Venus Reporter Primary qHTS; Vaccinia virus Venus reporter expression, fluorescence; 330,000 compounds, 0.46% hits; Potency, µM (highest dose often 36.5 µM), for the others: at the top dose activity change, negative = inhibition, usual class: inhibitors; AID 720580, 2013; calls by dose curve; tested in A549 cells; note: nearly all actives have a fitted effect of over 30% in size
# HCV inhibitor – qHTS Assay for Inhibitors of Hepatitis C Virus (HCV); Huh7.5.1 HCVcc-Cre infection, luciferase reporter, 44 h; 340,000 compounds, 3.4% hits; Potency, µM (doses to about 41.8 µM), without a hit: top-dose activity change, negative = inhibition, hits mostly inhibitors; AID 651820, 2012; active = well fitted inhibition curve with a large enough effect; inconclusive = small, poorly fitted or top-dose-only effect, or another doubt; inactive = no such curve, though single readings can be large or run the other way
#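 Compounds are dispensed onto cells plated 4 h earlier at 1,000 per well, with HCVcc-Cre virus (about 0.5 moi) added next. Following 44 h of culture, luminescent signal is measured for 15 sec after 15 min with substrate at room temperature.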
# Vaccinia mCherry – qHTS for Stage-Specific Inhibitors of Vaccinia Orthopoxvirus: mCherry Reporter Primary qHTS; Potency, µM (top dose mostly 36.5 µM), for inactives: at the top dose activity change, negative = inhibition, actives largely listed as inhibitors; Vaccinia virus mCherry reporter infection, fluorescence; AID 720579, 2013; 310,000 compounds, 0.63% hits; calls by dose curve; tested in A549 cells; note: nearly all actives have a fitted effect of over 35% in size
# Marburg entry inh – qHTS for inhibitors of binding or entry into cells for Marburg Virus | Potency, µM (top dose mostly 37.8 µM), for inactives: at the highest dose activity change, negative = inhibition, actives largely listed as inhibitors | Marburg virus pseudotyped entry inhibition, cell reporter | 300,000 compounds, 1.8% hits; calls by dose curve; tested in HEK293 cells
# LASV entry inh – qHTS for Inhibitors of binding or entry into cells for Lassa Virus; Lassa virus pseudotype entry inhibition, cell reporter; Potency, µM (top dose mostly 37.9 µM), inactives show top-dose activity change, negative = inhibition, actives largely listed as inhibitors; 300,000 compounds, 1.2% hits; calls by dose curve; tested in HEK293 cells; note: nearly all actives have a fitted effect of over 50% in size
# The depositor's hits bear a star; i = inactive; ? = inconclusive; nt = no result shown; [ ] = dose if it differs, or a comment. % is set by controls: 0 for no effect and ±100 for the full control effect; potency is the fitted concentration of half-maximal effect.
SMILES,VACV Venus inh,HCV inhibitor,Vaccinia mCherry,Marburg entry inh,LASV entry inh
COc1cccc2c(=O)cc(C)n(CC(=O)Nc3ccc(C)c(C)c3)c12,?,5.01µM*,nt,?,-16.9%
CN(CCCC(=O)Nc1ccncc1)S(=O)(=O)c1ccc(Cl)cc1,nt,10µM*,nt,-32.2%,?
O=C(c1cc2nc(-c3ccccc3)cc(C(F)(F)F)n2n1)N1CCN2CCCC2C1 (configuration not stated),-20.7%,8.91µM*,-14.1%,3.2%[46.1 µM],?
O=C(c1ccccc1)C(c1ccccc1)[n+]1csc2ccccc21 (configuration not stated),-10.0%,nt,-17.5%,nt,nt
CN(C(=O)COC(=O)c1cc(-c2ccc(Cl)s2)nc2ccccc12)C1CCS(=O)(=O)C1 (configuration not stated),nt,10µM*,nt,nt,nt
COc1cc2cc(C(=O)N3CC(COS(C)(=O)=O)c4ccc(O)cc43)[nH]c2c(OC)c1OC (configuration not stated),35.5µM*,?,?,?,?
COc1ccc2c(c1)c(CC(=O)O)c(C)n2C(=O)c1ccc(Cl)cc1,?,?,-12.6%,?,-11.6%
CCOc1ccc(/C=C/c2ccc3ccccc3n2)cc1OCC,-12.0%,nt,38.4%,nt,nt
O=C(N/N=C/c1ccc(-c2ccccc2Cl)o1)c1ccccc1,-14.4%,12.6µM*,-1.6%,?,?
Cc1cccn2c(=O)c3cc(C(=O)NCCN4CCOCC4)c(=N)n(CCCN4CCOCC4)c3nc12,-8.8%,?,i,7.94µM*,?
COc1cccc(C(=O)Nc2cccc(-c3nnc(-c4ccco4)o3)c2)c1,?,22.4µM*,?,?,?
CCOC(=O)N1CCN(C(=O)c2cc(COc3cccc(C(C)=O)c3)on2)CC1,-7.3%,16.9%,-14.6%,-10.6%,2.5%
COc1ccc(N2CCC(CNC(=O)Nc3ccc(C)c(C)c3)C2)cc1 (configuration not stated),-25.7%,-5.7%[8.37 µM],-26.7%,-22.5%,0.6%
Cc1nnc(-c2cccc(Br)c2)c2cn(-c3ccc(Br)cc3)nc12,?,11.2µM*,-6.9%,?,?
Cc1c(C(=O)NCC(C)(C)N2CCOCC2)cnn1-c1ncc2c(n1)-c1ccccc1CCC2,-7.3%,nt,-13.2%,nt,nt
COc1ccccc1-c1c(C)nn2c(N3CCC(C)CC3)cc(C)nc12,-2.5%,10µM*,-5.4%,?,-11.2%[46.1 µM]
COc1ccc(/C=C\c2onc(C)c2S(=O)(=O)N2CCC(C(=O)Nc3ccc(Cl)cc3)CC2)cc1,-13.2%,nt,-4.1%,?,-13.4%[46.1 µM]
O=C(c1ccc2c(c1)OCO2)N(Cc1ccco1)C1(C(=O)NC2CCCCC2)CCCCC1,nt,10µM*,nt,?,?
CN(C)c1ccc2nc3ccc(=O)cc-3sc2c1,?,nt,73.2%,nt,nt
COCCNc1nc(Oc2ccc(NC(C)=O)cc2)c2sc(-c3ccccc3)cc2n1,?,nt,-13.7%,nt,nt
Clc1ccccc1Nc1nnc(-c2ccncc2)s1,-8.8%,-18.7%,i,?,5.01µM*
O=C(CCl)N(O)c1ccc(C=Cc2ccccc2)cc1,-3.7%,?,-2.9%,?,8.91µM*
CCOc1ccc(NC(=O)CSc2nnc(-c3ccc(C)cc3)c(-c3ccc(C)cc3)n2)cc1,-17.1%,nt,-17.2%,nt,14.3%[46.1 µM]
COc1ccccc1CC(=O)Nc1ccc([N+](=O)[O-])cc1O,-26.4%,?,?,?,6.31µM*
COc1cc(Nc2nc(-c3ccccc3)c3cc(C)ccc3n2)cc(OC)c1OC,-20.9%,10µM*,-29.3%,?,?
SMILES,VACV Venus inh,HCV inhibitor,Vaccinia mCherry,Marburg entry inh,LASV entry inh
O=C(O)c1ccc(-c2sc(Nc3ccccc3)n[n+]2-c2ccc(F)cc2)cc1,-6.0%,18.5%,i,nt,nt
O=C(CNC(=O)c1ccc(S(=O)(=O)N2CCCC2)cc1)N/N=C/c1ccccc1Cl,-15.4%,?,-16.5%,20.4%,-4.7%
N#CC(C#N)=C(Nc1ccc(F)cc1)SCc1cccc(Br)c1,?,5.01µM*,?,?,?
Cc1ccccc1Nc1nc(N)nc(COC(=O)c2ccco2)n1,-6.8%,?,i,?,?
Cc1ccnc(NC(=O)c2sc3ccccc3c2Cl)c1,-11.3%,-7.2%,-5.1%,1.58µM*,?
CN1CCN(c2ccccc2NC(=O)c2ccc(-c3ccc(Cl)cc3Cl)o2)CC1,nt,10µM*,nt,?,?
O=C(Nc1ccccc1)c1cccc(-c2nnc(-c3ccccc3)o2)c1,-9.0%,13.2%,nt,14.1%,2.4%
COc1ccc(OC)c(Nc2nc(-c3ccncc3)nc3ccccc23)c1,-17.1%,4.47µM*,-23.6%,?,?
CCn1c(CCC(=O)Nc2cc(F)ccc2C)nc2cc(S(=O)(=O)N(C)C)ccc21,nt,?,nt,-11.3%,-0.3%
COc1cc2[nH]c(=O)n(CCCC(=O)N(C)Cc3ccccc3)c(=O)c2cc1OC,-5.0%,nt,-5.3%,1.6%[46.1 µM],-27.9%[46.1 µM]
CCCc1nc2ccccc2c(C(=O)OC(C)C(=O)NCc2ccc3c(c2)OCO3)c1CC (configuration not stated),10µM*,?,?,?,-21.4%
CCOc1ccc(C(=O)Nc2ccc(S(=O)(=O)N3C[C@@H]4C[C@@H](C3)c3cccc(=O)n3C4)cc2)cc1,-26.1%,1µM*,?,-5.1%,nt
O=C1c2cccc3cccc(c23)C(=O)N1CC1CCN(CC(O)COc2ccc3ccccc3c2)CC1 (configuration not stated),nt,7.94µM*,nt,-1.5%,nt
Cc1cnc(C)c(-c2cc(F)cc3c2OC(CNC(=O)Cc2c(C)noc2C)C3)n1 (configuration not stated),-14.0%,nt,i,nt,nt
Cc1c(C(=O)NCc2ccccc2Br)oc2c1-c1[nH]ncc1CC2,-9.0%,nt,-6.7%,?,3.8%[46.1 µM]
Cc1ccc(C(=O)N(CCCN(C)C)c2nc3ccc(Cl)cc3s2)cc1C,-22.0%,?,25.5%,8.91µM*,?
CCc1nnc(NC(=O)c2ccc(S(=O)(=O)N3CCc4ccccc4C3)cc2)s1,-8.1%,9.0%,-12.8%,28.6%,1.3%
COc1ccc(-c2cnc3c(NC=O)cc(-c4ccc(F)cc4)cn23)cc1OC,?,nt,11.2µM*,nt,nt
CC1(C)C[C@H]2C=C(C=O)[C@]3(C=O)C[C@]3(C)[C@H]2C1,?,3.16µM*,?,?,3.66µM*
CC(=O)c1c(C)[nH]c(C(=O)Nc2ccc(C)c(S(=O)(=O)N(C)C)c2)c1C,-12.4%,?,-5.0%,?,-22.4%
CC1(C)C2CC[C@]3(C)C(CC=C4[C@@H]5C[C@@](C)(CO)[C@@H](O)C[C@]56C[C@@H](OC6=O)[C@]43C)[C@@]2(C)CC[C@@H]1O (some centres not stated),-2.1%,1.26µM*,0.0%,nt,nt
CSc1nc2sc3c(c2c(=O)n1-c1ccc(F)c(Cl)c1)CCN(C(C)=O)C3,-6.0%,nt,1.6%,-2.2%[46.1 µM],9.6%[46.1 µM]
COc1cc(/C=C/C=C2/CC/C(=C/C=C/c3ccc(O)c(OC)c3)C2=O)ccc1O,56.5%,?,i,?,?
Cc1ccc(OCCCCCCN2CCNCC2)c(Br)c1,-26.5%,?,-12.0%,12.6µM*,?
O=C1c2cccc3cccc(c23)C(=O)N1CCN1CCN(CC(O)COc2ccc3ccccc3c2)CC1 (configuration not stated),-13.1%,11.2µM*,-14.3%,?,?
COC(=O)Nc1nc2ccc(Oc3ccc(NC(=O)Nc4ccccc4)cc3)cc2[nH]1,nt,nt,nt,nt,3.15µM*

# Screens: PubChem BioAssay, National Center for Advancing Translational Sciences (NCATS)
